# MEKK2 WT-MEK5 = modulators of MEK5 binding to wildtype MEKK2, primary screen, biochemical, multiplex bead flow cytometry, Alexa488-MEK5; hit rate 1.1% among 290,000; Alexa488-MEK5 binding to MEKK2 WT; actives lie on both sides; binding response (% of control), % at 10 µM; AID 1531, 2009; in the data active = binding response below about 67% or above about 130%
# MEKK2 mut-MEK5 = MEK5 binding signal on mutant MEKK2 PB1, primary screen, biochemical, multiplex bead flow cytometry, Alexa488-MEK5; Alexa488-MEK5 binding to MEKK2 mutant; hit rate 0.35% among 290,000; AID 1530, 2009; percent response, % at 10 µM; in the data active = percent response above about 24%, passing the limit was not always enough
# MEKK3 PB1 HTS = modulators of MEKK3-MEK5 PB1 binding, primary screen, biochemical, wildtype MEKK3, multiplex bead flow cytometry, Alexa488-MEK5. hit rate 1.4% among 290,000. AID 1529, 2009. Mitogen-activated protein kinase kinase kinase 3 (Homo sapiens), Q99759. bead-based flow cytometry, Alexa488-MEK5 binding to MEKK3; actives lie on both sides; 0 = blocked by unlabeled MEK5, 100 = vehicle. binding response (% of control), % at 10 µM;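 active = binding response more than 3 SD above or below the average of its plate-row segment, actives on both sides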;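 also: Alexa488 bead fluorescence after subtracting the streptavidin-only scavenger bead signal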
# UBC13 polyUb = UBC13 polyubiquitin chain formation inhibitors, primary screen, biochemical, TR-FRET, uHTS; Ubiquitin-conjugating enzyme E2 N (Homo sapiens), P61088; inhibition, % at 20 µM; hit rate 0.47% among 330,000; AID 485273, 2010; in the data active = inhibition above about 45%, passing the limit was not always enough
# MEKK2wt confirm = modulators of MEK5 binding to wildtype MEKK2, confirmation, biochemical, single concentration, multiplex bead flow cytometry; shares compounds with MEKK3 PB1 HTS; Alexa488-MEK5 binding to MEKK2 WT; actives lie on both sides; binding response (% of control), % at 10 µM; hit rate 2.4% among 5,900; AID 1892, 2009; in the data active = binding response below about 16% or above about 210%; inactive = in between
# MEKK2mut-MEK5 = mutant MEKK2 PB1-MEK5 binding signal retest – biochemical, single concentration, multiplex bead flow cytometry, confirmation; Alexa488-MEK5 binding to MEKK2 mutant; shares compounds with MEKK3 PB1 HTS; percent response, % at 10 µM; hit rate 2% among 5,900; AID 1893, 2009; in the data active = percent response mostly above about 71%, no sharp cut-off; inactive = mostly below about 38%;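 also: higher means compound restores mutant binding toward wildtype level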
# MEKK3 confirm = MEKK3 wild-type PB1 binding to MEK5, inhibitors, confirmation, biochemical, bead multiplex flow cytometry, single concentration, wildtype | shares compounds with MEKK3 PB1 HTS | Alexa488-MEK5 binding to MEKK3; stronger effect = lower value | binding response (% of control), % at 10 µM | hit rate 1.8% among 5,900;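 active = binding response below 72% of control, or above a set upper limit, though filed actives all read lower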;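 also: 100% = DMSO only wells and 0% = binding blocked by excess unlabeled MEK5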
# An asterisk follows results filed as active; x = not tested or not shown; [ ] = another dose, or the depositor's remark. A selection: hits, their analogues and other compounds. The true share with any hit is near 2.3%.
SMILES,MEKK2 WT-MEK5,MEKK2 mut-MEK5,MEKK3 PB1 HTS,UBC13 polyUb,MEKK2wt confirm,MEKK2mut-MEK5,MEKK3 confirm
O=C(NCc1ccc(N2CCCC2=O)cc1)Nc1ccccc1,103,3,103,5,x,x,x
O=C1C(Nc2ccccc2)=C(NS(=O)(=O)c2ccccc2)C(=O)c2ccccc21,106,0,139*,-39,96,-7,92
O=C1C(=Cc2ccc(Br)o2)C(=O)c2ccccc21,98,0,138*,x,105,1,106
N#Cc1nc(COc2ccc(-c3ccccc3)cc2)oc1NCCCN1CCOCC1,140*,20,107,26,144,31,104
CCCOc1ccc(C(CC(=O)O)NC(=O)c2ccc3c(c2)OCO3)cc1 (configuration not stated),1.0*[inhibitor],-42,2.0*[inhibitor],0,100,-1,96
Cc1ccc(CNC(=O)c2cc(S(=O)(=O)N3CCCCC3)ccc2N2CCOCC2)cc1,x,x,x,7,x,x,x
Cc1cc(C)cc(N(CCC#N)C(=O)COC(=O)C2CCN(S(=O)(=O)c3ccc(C)c(C)c3)CC2)c1,x,x,x,-5,x,x,x
O=C(Nc1nc2c(s1)CCCC2)c1cccs1,102,4,98,5,x,x,x
O=C(/C=C/c1ccccc1Cl)Nc1ccc(-c2nnc3n2CCCCC3)cc1,102,1,137*,20,103,5,107
CCCCCCCCCC[n+]1cccc2c3ccccc3ccc21,213*,10,119,x,150,22,102
CCCc1ccc(Oc2cn[nH]c2-c2ccc(O)c(C)c2O)cc1,105,3,123*,11,97,-9,96
COc1ccc(Nc2ccc(C(N)=O)cc2[N+](=O)[O-])cc1,84,-3,57*[inhibitor],-62,103,5,105
Cc1ccc(NC(=O)c2c3c(nc4ccccc24)CCC3)cc1,84,-2,72*[inhibitor],4,107,5,103
Cc1cccc(Nc2ccncc2S(N)(=O)=O)c1,x,x,x,6,x,x,x
COc1ccc(CN(C2CCCCC2C)S(=O)(=O)c2ccc(S(=O)(=O)N(C)C)cc2)cc1OC (configuration not stated),98,0,137*,-9,99,8,104
CSc1ccccc1NC(=O)COc1ccccc1Cl,97,-4,98,-1,x,x,x
COc1ccc(C(CNC(=O)Cc2ccccc2Cl)N2CCCCC2)cc1 (configuration not stated),99,-4,100,4,x,x,x
CCOc1cccc2cc(C(C)=O)oc12,88,-8,95,-2,x,x,x
Cc1cc(C)nc(NS(=O)(=O)c2ccc(NC(=O)Cc3ccccc3F)cc2)n1,99,3,100,4,x,x,x
COc1ccc(C(=O)C[n+]2ccc(N(C)C)cc2)cc1,120,29,135*,6,105,-4,105
Cc1ccc2[nH]cc(/C=C/c3cc[n+](C)cc3)c2c1,112,-3,101,-492,x,x,x
CCC(C)c1nc2ccsc2c(N2CCOC2=O)c1-c1ccccc1 (configuration not stated),102,6,106,-1,x,x,x
O=C1C=C(NCc2ccc(Cl)cc2)CC(c2ccco2)C1 (configuration not stated),116,8,127*,0,95,-3,96

# Source: PubChem
